# Shown are actives, neighbours in structure and some others; about 2.4% of the full set was active somewhere.
# SmPrx2 inh: blocks S. mansoni peroxiredoxin 2 enzymatic activity; Potency, µM; hit rate 0.07% among 65,000; S. mansoni Prx2 activity coupled to TGR/GSH (TGR is thioredoxin glutathione reductase), NADPH fluorescence loss, qHTS
#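 Prx2 inhibition was measured as reduced NADPH consumption when electrons flowed from NADPH through TGR and glutathione to Prx2 and H2O2. Plates were read kinetically over 8 min; enzyme reagents were held at 4 deg C during dispensing.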
# AmpC inh det: blocks E. coli AmpC beta-lactamase in presence of detergent. P00811. purified AmpC, nitrocefin hydrolysis with detergent. Potency, µM (titrated, usually from 28.7 µM), for inactives: at the top dose activity change, negative = inhibition. hit rate 0.09% among 71,000. AID 584; active = well fitted curve in the direction sought with a large enough effect; inconclusive = small, poorly fitted or top-dose-only effect; note: % is set by controls: 0 for no effect and ±100 for the full control effect
# Target sequence (P00811 whole entry, looked up): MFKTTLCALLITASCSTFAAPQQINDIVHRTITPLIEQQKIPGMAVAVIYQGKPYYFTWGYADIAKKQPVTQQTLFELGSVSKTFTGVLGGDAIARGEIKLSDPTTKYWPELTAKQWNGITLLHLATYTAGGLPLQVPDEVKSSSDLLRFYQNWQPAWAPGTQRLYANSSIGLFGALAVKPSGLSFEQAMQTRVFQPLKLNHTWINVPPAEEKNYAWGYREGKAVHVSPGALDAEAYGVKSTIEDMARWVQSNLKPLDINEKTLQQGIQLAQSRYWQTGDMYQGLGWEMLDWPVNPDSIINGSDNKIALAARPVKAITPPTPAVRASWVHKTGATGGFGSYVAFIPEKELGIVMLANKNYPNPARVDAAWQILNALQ
#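 E. coli AmpC (5.3 nM) in 20 mM phosphate pH 7.0 with 0.01% Triton X-100, preincubated 15 min RT with compound; nitrocefin (2 uL of 800 uM stock) hydrolysis followed by 480 nm absorbance every 20 s over 4 min.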
# AmpC nodet inh: AmpC beta-lactamase inhibition, detergent-free assay; Potency, µM (series often up to 28.7 µM), inactives show at the top dose activity change, negative = inhibition; AmpC nitrocefin hydrolysis, absorbance 480 nm, no detergent; hit rate 1.8% among 71,000; P00811; note: % of control where 0% means no effect
#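 Enzyme, pH 7.0 phosphate. Compound titrations were pre-incubated with AmpC for 15 min at room temperature before nitrocefin (stock 800 uM) addition; product formation was recorded at 480 nm every 20 s for 4 min.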
# LT uptake inh: anthrax lethal toxin internalization inhibition. Cells, anthrax lethal toxin internalization, FRET ratio (460/530). Potency, µM (highest dose often 40 µM), without a hit: at the highest dose activity change, negative = inhibition, usual class: inhibitors. hit rate 0.67% among 70,000. AID 912; note: % is set by controls: 0 for no effect and ±100 for the full control effect; nearly all actives have a fitted effect of over 50% in size
# Starred values were filed as active, the others as inactive; ? = inconclusive; nt = no result given; ! = not confirmed by another sample; [ ] = remark or other dose. Unless noted, calls come from the whole dose curve. Potency is the fitted concentration of half-maximal effect.
SMILES,SmPrx2 inh,AmpC inh det,AmpC nodet inh,LT uptake inh
CN1CC=C(c2c[nH]c3ccccc23)CC1,>57,11%,4µM*[single pt active],-13%
c1cc(-c2nc3cc(Oc4ccc5oc(-c6ccncc6)nc5c4)ccc3o2)ccn1,>57,14%,25%,-4%
CCN(CC)CCn1c(-c2ccccc2)nc2c(NC3CCCCC3)nc(C)nc21,nt,18%,112%,-12%
Cc1nc2cccc([N+](=O)[O-])c2n1CCCN(C)C,>57,-4%[5.75 µM],-18%[5.75 µM],-3%[8 µM]
CC(C)[C@H](NC(=O)OC(C)(C)C)c1nnc(S(=O)(=O)Cc2c(F)cccc2Cl)o1,>57,0.79µM*,1.3µM*,nt
Cc1[nH]nc2nc(SCC(=O)NCC3CCCO3)n(-c3ccc(Br)cc3)c(=N)c12 (stereo not drawn),>57,-2%,135%,-18%
CCN1CCN(C(=O)N[C@H](C(=O)N[C@@H]2C(=O)N3[C@@H]2SC(C)(C)[C@@H]3C(=O)O)c2ccccc2)C(=O)C1=O,>57,?,?,-1%[3.58 µM]
CCN1CCN(c2cc(C)c3cc(NC(=O)c4ccc5c(c4)OCO5)ccc3n2)CC1,>57,11%,60%,10µM*
COc1cc(NC(=O)C2COc3ccccc3O2)c(OC)cc1Cl (stereo not drawn),>57,-1%,19%,13µM*
CC(C)(SCc1ccccc1)[C@H](N)C(=O)O,>57,-3%[5.75 µM],5%[5.75 µM],-2%[8 µM]
COc1ccc(C(=O)NCC(=O)NC2=NCCS2)cc1,>57,13%,4µM*[single pt active],3%
Cc1ccc2nc(NC(=O)C3CCCN(S(=O)(=O)c4cccnc4)C3)sc2c1 (stereo not drawn),>57,13%,4µM*[single pt active],-30%
CC(=O)N1C[C@@H]2C[C@H](C1)c1cccc(=O)n1C2,>57,2%,3%,?
COc1ccc(CN[C@H](C)C(=O)O)cc1,>57,-1%[5.75 µM],0%[5.75 µM],-5%[8 µM]
CN(CCNC(=O)c1cn(C)c2ccc(S(=O)(=O)N(C)C)cc2c1=O)CCc1ccccc1,>57,14%,4µM*[single pt active],-13%
COc1ncc2nc(C)c(=O)n(Cc3ccc(F)cc3)c2n1,>57,2%,25%,2%
CCOC(=O)C1CCCN(c2c(NCCCN(C)Cc3ccccc3)c(=O)c2=O)C1 (stereo not drawn),>57,-3%,-4%,-11%
Cn1c(Cn2c(=O)sc3ccccc32)nnc1SCC(=O)Nc1ccc(F)cc1,>57,10%,4µM*[single pt active],-6%
CCOC(=O)CN1C2=NCCN2c2ccccc21,>57,-3%,-6%,0%
COc1ccccc1CN1CC[C@@]2(CCCN(C(=O)c3cccc(F)c3)C2)C1,>57,2%,10%,-2%
O=C(Nc1ccccc1)N1CCN(Cc2ccc3c(c2)OCO3)CC1,>57,13%,4µM*[single pt active],7%
CCc1nccn1S(=O)(=O)c1ccc(OC)c(OC)c1,>57,17%,4µM*[single pt active],-6%
COc1ccc(C(=O)N2CCC3(CCCN(c4ccccc4)C3)CC2)cc1,>57,-3%,112%,?
Cc1ccnc(NC2c3ccccc3C(=O)N2Cc2ccccc2Cl)c1 (stereo not drawn),>57,12%,4µM*[single pt active],-6%
COc1ncc2nc(CCc3ccccc3)c(=O)n(C)c2n1,>57,6%,18%,-12%
SMILES,SmPrx2 inh,AmpC inh det,AmpC nodet inh,LT uptake inh
COc1cccc(C2CC(c3ccccc3OC)n3ncnc3N2)c1 (stereo not drawn),>57,16%,4µM*[single pt active],12%
CC(C)Cc1cc(C(=O)Nc2ccc3c(c2)OCO3)no1,>57,13%,4µM*[single pt active],?
COc1ccc(-c2cc(CCCC(=O)NCc3ccccn3)no2)cc1,>57,14%,3.2µM*[single pt active],-14%
Cn1c(Cn2c(=O)sc3ccccc32)nnc1SCC(=O)Nc1ccc(Cl)cc1,>57,11%,4µM*[single pt active],8%
COc1ccc(S(=O)(=O)NCCSCc2ccco2)cc1,>57,14%,13µM*[single pt active],-4%
Cc1cc(C(=O)N2CCN(c3ncccn3)CC2)sc1-c1ccccc1,>57,-4%,56%,-9%
Oc1c(Cl)ccc(Cl)c1Cl,nt,7%,-6%,0%
CC(C)NC(=O)N1CCCC2(CCN(S(=O)(=O)c3ccccc3)CC2)C1,>57,-4%,44%,?
COC(=O)[C@H](N)CCCN=C(N)N[N+](=O)[O-],>57,-3%,-14%,4%
CNCCCC12CCC(c3ccccc31)c1ccccc12,>57,-1%,50%,5µM*!
CCOC(=O)N1CCN(C(=O)C2CCCN(S(=O)(=O)c3cccnc3)C2)CC1 (stereo not drawn),>57,14%,4µM*[single pt active],1%
CCCN(CCc1ccccc1)[C@H]1CCc2c(O)cccc2C1,>57,-1%,8%,6%
O=C(NCc1ccccc1)C1CCCN(S(=O)(=O)c2cccnc2)C1 (stereo not drawn),>57,-2%,0%,-6%
O=c1c(O)c(-c2ccc(O)cc2)oc2cc(O)ccc12,>57,2%,?,?
Cc1cc(NC(=O)c2cc(CC(C)C)on2)no1,>57,12%,4µM*[single pt active],-17%
CCOC(=O)Cc1csc(NC(=O)c2c(-c3ccccc3)noc2C)n1,nt,-3%,24%,0%
COc1cccc2c1C(=O)c1c(O)c3c(c(O)c1C2=O)C[C@@](O)(C(C)=O)C[C@@H]3O[C@H]1C[C@H](N)[C@H](O)[C@H](C)O1,>57,9%,144%,16µM*
CCOC(=O)c1cc2ccc(OC(=O)c3ccco3)cc2oc1=O,>57,-3%,13%,?
O=C(NCCC1=CCCCC1)c1ccc2c(=O)n3c(nc2c1)CCCCC3,>57,4%,104%,13µM*
CN(CC(=O)NC1CCCCCCC1)S(=O)(=O)c1cccc2cccnc12,>57,3%,4µM*[single pt active],-9%
CCOc1ccc2[nH]c(C)c(CN(C)C)c(=O)c2c1,nt,-3%,-3%,?
COc1ccc(NC(=O)NCCN2CCc3ccccc3C2)cc1,>57,-7%,6%,-8%
CC(C)CC(C(=O)Nc1oc(-c2ccco2)c(-c2ccco2)c1C#N)N1C(=O)c2ccccc2C1=O (stereo not drawn),>57,18%,5µM*,?
Cc1cc(C(=O)CSc2nc3ccccc3n2CCC#N)c(C)n1Cc1cccs1,>57,-1%,16µM*,-26%
O=C(N/N=C\c1ccccc1O)c1ccccc1O,>57,-1%,16µM*,?
CN1CCN(CCCNC(=O)c2ccc(CS(=O)(=O)c3ccc(Br)cc3)o2)CC1,>57,10%,22%,-2%
O=C(CSc1nc(-c2ccc(F)cc2)cs1)NC(=O)NCc1ccco1,>57,0%,3.2µM*,-19%
N[C@H](CCCC(=O)O)C(=O)O,>57,-3%,-2%,-4%

# Screening results deposited in PubChem by National Center for Advancing Translational Sciences (NCATS).
